Test results taken from ChEMBL document CHEMBL4513216, “Probing the Open Global Health Chemical Diversity Library for Multistage-Active Starting Points for Next-Generation Antimalarials” (ACS Infect Dis, 2020).
Among all 69,000 compounds or so, about 8,600 (12%) showed an effect of 50% or more. Shown is part of a subset that was picked to be rich in strong results.

System: Plasmodium berghei
Assay: Screen against P. berghei liver stage (PbLuc), transformed with Luciferase, at 10uM
Format: functional, HepG2
Settings: tested at 10 uM

Row | SMILES | INHIBITION [%]
1 | COc1cccc(CCC(=O)Nc2c(C)nn(C)c2C)c1OC | 31
2 | C/C=C(\C)CN1C[C@H](NC(=O)c2cnc(O)cn2)C[C@H]1C(=O)NCC | -7.17
3 | NS(=O)(=O)N1CCc2ccc(NC(=O)Cc3ccccc3F)cc21 | 54.4
4 | c1cncc(-c2nnn3c2COCC(CNCC2CCOCC2)C3)c1 (stereo not drawn) | 41.6
5 | CO[C@H]1CN(C(=O)OC(C)(C)C)CC1NCc1cc[nH]c1 (stereo partly drawn) | 38.7
6 | CN(C)c1ncc(NC(=O)c2cccc(Nc3cnn(C)c3)c2)cn1 | 36.5
7 | CC(=O)Nc1ccc(OCc2noc(C(=O)N3CCCCCC3)n2)cc1 | 64.7
8 | O=C(NCc1nccn1CCc1ccccc1)NCC1CCC1 | 44.5
9 | CC(C)CN1CC[C@@H]2[C@@H]1CCN2S(=O)(=O)c1cccs1 | 1.34
10 | O=C(NCc1ccco1)[C@@]12CCO[C@@H]1CCN(Cc1ccccn1)C2 | -34.7
11 | CC(=O)NCC1CCCN(C(=O)Cc2c(C)noc2C)C1 (stereo not drawn) | -4.12
12 | CCN(Cc1ccoc1)C(=O)NC1CCN(CC2CCCC2)CC1 | 48.5
13 | COc1ccc2c(c1)CC(NCCCn1nc(C)nc1C)CC2 (stereo not drawn) | 15.8
14 | CC(C)(C)c1noc(CCC(=O)N2CCN(Cc3ccco3)CC2)n1 | 19.9
15 | COc1ccc(N2CCC(N(C)C(=O)Nc3ccncc3)CC2)cc1 | 52.8
16 | COc1ccc(CN2C[C@H]3CCC[C@@H](CN(C)C)[C@H]3C2)cn1 | 34.6
17 | CC(C)N(C)Cc1cn2c(n1)CN(C(=O)Cc1ccsc1)CC2 | -9.86
18 | CNC(=O)c1cc(C2CCCN2)n[nH]1 (stereo not drawn) | 31.3
19 | Cc1cccc(CN2C(=O)CC[C@@H]3[C@H]2CCN3Cc2nccn2C)n1 | 40.4
20 | O=C(c1ccccc1)N1C[C@@H]2CCCO[C@@H]2[C@H](N2CCCC2)C1 | 52.6
21 | Cc1ccc(C(C)(O)CNC(=O)NCCc2ccc3c(c2)CCO3)o1 (stereo not drawn) | 23.2
22 | Cc1cc(NCC2(O)CCOCC2)nc2ccccc12 | 71.7

Row | SMILES | INHIBITION [%]
23 | CCCNC(=O)CCC(=O)N1CCC(c2noc3cc(F)ccc23)CC1 | 21.8
24 | CCCN(CC(=O)N1CCNCC1)C(=O)c1cccc(Cl)c1 | 13.5
25 | Cc1cc(CN2CCC(N(C)Cc3noc(C4CC4)n3)C2)no1 (stereo not drawn) | 33.3
26 | CCN1CC[C@]2(CN(C(=O)[C@H]3CCCO3)C[C@H]2c2ccccc2)C1=O | 52.3
27 | NC(=O)c1cccc2nc([C@H]3CCN(Cc4ccccc4F)C3)[nH]c12 | 14.9
28 | CNc1nc2cn(CCc3ccc(Cl)cc3)c(=O)c-2c[nH]1 | -15.5
29 | O=C(COCc1ccccc1)N1CCCC1c1noc(C2CC2)n1 (stereo not drawn) | 7.27
30 | COc1ccc(CC(=O)N2C[C@H]3CN(Cc4ccccn4)C[C@H]3C2)cc1 | 18.6
31 | COc1ccccc1OCCCN1C(=O)CCNC1=O | -88.2
32 | CC(C)Nc1nc(N2CCCC2)nc2c1CCN(S(C)(=O)=O)CC2 | 35.2
33 | CN(Cc1cccc(CCN)c1)Cc1cccc2ncccc12 | 20.3
34 | Cc1c(CN2CCCC(n3c(=O)oc4ccccc43)C2)cnn1C (stereo not drawn) | 35.75
35 | CCCN(Cc1cnn(C)c1)S(=O)(=O)c1cc(C)cc(F)c1 | -6.11
36 | NC(=O)c1cccc(CCNCc2cccs2)c1 | 27.7
37 | CCCc1nc(C(=O)N2CCCn3nc(CCC(=O)O)cc3C2)cs1 | -9.86
38 | O=C(N1CCCCC1)N1CCN(CC(O)c2ccccc2)CC1 (stereo not drawn) | 56.4
39 | O=C(Cc1ccsc1)N1CCC[C@@H]1Cn1c(=O)oc2ccccc21 | 8.2
40 | Cc1ccc(NC(=O)[C@@H]2C[C@H](C(=O)O)CN(Cc3sccc3C)C2)cn1 | 29.4
41 | O=c1[nH]nc2nc(N3CCCC3)ccn12 | 19.8
42 | O=C(c1cc(-n2cnnn2)ccc1Cl)N1CCN(c2ccccc2)CC1 | 10.1
43 | Cc1ncc(CNCC(=O)NC2CCCCC2)n1-c1ccccc1 | 65
44 | Cc1ncc(C(=O)N2C[C@@H]3CC[C@H]2CN(S(=O)(=O)N(C)C)C3)c(C)n1 | 34.8

Row | SMILES | INHIBITION [%]
45 | CC(=O)N1CCN(C2CCCCc3ccccc32)CC1 (stereo not drawn) | -1.16
46 | CCc1nc2n(n1)CC(NCC(=O)Nc1cc(C)nn1C)CC2 (stereo not drawn) | 5.03
47 | Cc1ccc(CN2CC[C@H]3C(=O)N(Cc4cccnc4)CCO[C@H]3C2)o1 | 33.4
48 | Cc1nc(CCCNC(=O)Nc2ccc(F)cc2F)n[nH]1 | 56.5
49 | CN(Cc1cccnc1)C[C@@H]1OC[C@H]2CN(C(=O)C3CC3)CC[C@H]21 | 76.2
50 | N[C@H]1CCCN(C(=O)c2cnc(COc3ccccc3)nc2O)C1 | -58
51 | CCS(=O)(=O)N1CCN(C(=O)C(C)C)CC2(CC(=O)N(C)C2)C1 (stereo not drawn) | 45.8
52 | O=C(Cn1nc2c(cc1=O)CCCC2)NC(C(=O)O)c1ccccc1 (stereo not drawn) | 69.8
53 | COC(=O)CN(C)Cc1cc(Br)cs1 | 53.2
54 | Cc1cc(C(=O)N2CCCCC2c2nc3cc(F)ccc3[nH]2)nn1C (stereo not drawn) | 10.7
55 | O=C(Cc1ccc(F)cc1)N1CCN(CC(O)c2ccccc2)CC1 (stereo not drawn) | 29.7
56 | CCc1nc2ccccc2c(=O)n1CC1(O)CCN(C(=O)C2CC2)CC1 | 18.3
57 | CCc1ccc(C(COC)NC(=O)c2ccc(NC(C)=O)cc2)o1 (stereo not drawn) | 18.4
58 | Cc1c(Cl)c(C(F)(F)F)nn1C(C)C(=O)NN1CCN(C)CC1 (stereo not drawn) | 35.7
59 | CSCC(CCO)NC(=O)Nc1ccc(C)cc1Br (stereo not drawn) | 36.8
60 | Cc1ccc(CCN2CCC(N(C)Cc3noc(C4CC4)n3)C2)cc1 (stereo not drawn) | 27.9
61 | NC(=O)c1ccc2c(c1)nc1n2CCN(Cc2cccnc2)C1 | 54
62 | O=C1CN(Cc2cn(CC3CCN(C4CCSCC4)CC3)nn2)CCN1 | 32.2
63 | CCc1nnc2n1CCN(C(=O)CCOc1cc(C)ccc1C)C2 | -3.19
64 | Cc1ccc(CC(=O)N2CCC(Nc3cccnn3)CC2)s1 | -58.0025
65 | Cc1cnn(CC(C)NCc2nc(-c3ccco3)no2)c1 (stereo not drawn) | 53.5
66 | Cc1ccc(-c2cc(CNC(=O)N3CCC(N(C)C)CC3)on2)cc1 | 17.4

Row | SMILES | INHIBITION [%]
67 | Fc1cc(CCNc2ccc3nccn3n2)c2c(c1)COCO2 | 48.2
68 | CNC(=O)NC(=O)CCN1CCN(c2ccc(C(=O)OC)cc2)CC1C (stereo not drawn) | 23.7
69 | Cc1nn(C)c(C)c1CCC(=O)NCc1cccnc1OC1CCCC1 | 56.6
70 | CN(C)c1cc(CC(NC(=O)C2CC2)c2ccccc2)nc(C2CC2)n1 (stereo not drawn) | 37.1
71 | Cc1cnc(N2CCC3(CC2)CC(N(C)Cc2ccncc2)C3)nc1 | 49.1
72 | Cc1cc(S(=O)(=O)N2CCCc3cc(F)c(F)cc32)sc1C(=O)O | 33.7
73 | CC(C)N(CC(=O)Nc1cccc(C(=O)N(C)C)c1)C1CC1 | -0.614
74 | CCc1nccn1-c1cccc(C2CCCN2S(=O)(=O)N(C)C)n1 (stereo not drawn) | 36.7
75 | Cn1nc2c(cc1=O)CN(Cc1nc(-c3ccsc3)no1)CC2 | -7.31
76 | COc1cc(Oc2ccc(C(F)(F)F)cn2)ccc1CN1CCCC1 | 91.5
77 | O=c1cc2c(nn1CN1CCN(c3ccccc3)CC1)CCCC2 | 38.9
78 | O=C(NCc1nnc2n1CCCC2)c1ccc(C2CCCO2)s1 (stereo not drawn) | 59.1
79 | O=C(c1ccc(S(=O)(=O)N2CCSCC2)cc1)N1CCCCCC1 | 24.2
80 | Cn1cccc1C(=O)N[C@@H]1CN(CC2CC2)[C@@H]2COC[C@@H]21 | 0.547
81 | CN(Cc1ccco1)[C@@H]1CN(Cc2ccc(F)cc2)[C@@H]2CCCO[C@H]12 | 81.2
82 | COCC1CC2(CCN(c3cccc(C)n3)CC2)CN1c1ncccn1 (stereo not drawn) | 46.6
83 | OCC1(NCc2cccc(-n3cccn3)c2)CCOCC1 | 43.4
84 | O=C(NCCCn1nc2ccccn2c1=O)Nc1ccccc1Cl | 7.12
85 | COCCN1CCN(Cc2cnc(C3(C)CCCCO3)nc2)CC1 (stereo not drawn) | 3.25
86 | COCC(=O)N1CCC(c2cc3ncccc3c(O)n2)CC1 | -27.4
87 | CNC(=O)c1ccc(CNc2ccncc2Cl)cc1 | 57.7
88 | CC(C)c1cc(C(=O)NCC2CCCN(c3ncccn3)C2)n(C)n1 (stereo not drawn) | 70

Row | SMILES | INHIBITION [%]
89 | COCC(=O)N1CCN(CC2CC2)c2ncccc2C1 | -18.6
90 | COc1ccc(-c2ccccc2CN)c(OC)c1 | -58
91 | CCC(C)c1noc(C2CCN(C(=O)Cn3nc(C)cc3C)CC2)n1 (stereo not drawn) | 40.8
92 | CCC(=O)NC(C)c1ccccc1C (stereo not drawn) | 10.06
93 | Cc1cc(OCC(N)=O)ccc1NC(=O)C(C)Cc1ccccc1F (stereo not drawn) | 39.6
94 | COc1ccc(CN2CCC3(CC2)CCN(CC(=O)N(C)C)C3=O)cc1 | -8.51
95 | N#Cc1cccc(OCCN2CCCC2C(=O)Nc2nccs2)c1 (stereo not drawn) | 44
96 | NC(=O)CSc1ccccc1NC(=O)C1CCCC1 | -53.6
97 | CC(C)n1nc(CNc2ncccn2)c2c1CN(C)CC2 | -3.77
98 | Cc1cc(C(=O)N[C@H]2CN(CCO)C[C@@H]2C2CC2)sc1C | 44
99 | Cc1ccc(N(CC(=O)N2CCCCC2)C(=O)C2COCCO2)cc1 (stereo not drawn) | 11.6
100 | Cc1ccc(N2CCc3ncc(CNc4ccccn4)n3CC2)nn1 | 18.4
101 | CN(C)C(=O)N1C[C@@H]2COC[C@]2(c2nnc(C3CC3)o2)C1 | 54.7
102 | Cn1ccc(C(=O)NCC2(O)CCN(c3cnccn3)C2)n1 (stereo not drawn) | 16.95
103 | Cc1ccc(C2CSCCN2CCS(C)(=O)=O)cc1 (stereo not drawn) | 34
104 | CC(=Cc1ccccc1)CNCc1cccc(C(N)=O)c1 | 4.3
105 | c1c(CN2CCCC2)nc2n1CCNC2 | 33.4
106 | Cc1noc(Cl)c1CCC(=O)N1CCN(c2ccccc2)CC1 | 26.5
107 | CC(=O)c1cccc(OCCCC(=O)N(C)Cc2cnn(C)c2)c1 | 82.2
108 | O=C(NCCc1ccn(-c2ccccc2)n1)N1CCSCC1 | 62.9
